# Bioassay records: PubChem BioAssay, several laboratories
# IDE cell activ: human IDE activators in live cells, primary screen, fluorescence polarization, HEK cells, FAbeta-B substrate | Insulin-degrading enzyme (Homo sapiens), P14735 | FAbeta-B cleavage; 0% vehicle, 100% cell-free pure enzyme wells | activation, % at 5.96 µM | 0.073% of 340,000 active;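 active means activation above the mean of all tested compounds plus 3 SD, set per screening campaign, cut at about 17% in these data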
# TPT1 inhibitor: Candida albicans TPT1 enzyme inhibitors, primary screen, biochemical, fluorescence polarization; tRNA 2'-phosphotransferase TPT1 (Candida albicans SC5314); recombinant caTPT1, FP RNA substrate dephosphorylation; inhibition, % at 5 µM; 0.81% of 300,000 active;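 active means inhibition above the mean of all tested compounds plus 3 SD, set per screening campaign, cut at about 24% in these data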;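 further: plate controls were DMSO alone for no effect and ferristatin control at 100 nM for full effect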
# IDE cell inh: human IDE inhibitors in live cells, primary screen, fluorescence polarization, HEK cells, FAbetaB substrate; Insulin-degrading enzyme (Homo sapiens), P14735; AID 434962, 2010; inhibition, % at 5.59 µM; 0.41% of 320,000 active; FAbetaB cleavage;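 active means percent inhibition above the average of all tested compounds plus 3 SD, set per screening campaign, cut at about 16% in these data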;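 further: IDE supplied by intact live HEK cells; FP after avidin binding of uncleaved biotin substrate so inhibition keeps polarization high; 0% = DMSO wells and 100% = 60 µM reference IDE inhibitor Ii1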
# CRFR2-BP antag: antagonists of CRF-BP/CRF-R2 complex, primary screen, cell-based, HEK293, calcium dye fluorescence, uHTS; CRF-induced calcium fluorescence; inhibition, % at 11.8 µM; 0.59% of 350,000 active; AID 588475, 2011;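 active means inhibition of the ligand-induced calcium signal above about 50% at the single tested concentration, limit read from the data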
# Myeloid diff MLP: induction of myeloid progenitor differentiation, primary screen, cell-based, flow cytometry, MLPCN library; ER-HoxA9 myeloid progenitors, lysozyme-GFP differentiation; calls only at 10 µM; 1% of 360,000 active; AID 624256, 2012;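 active means normalized GFP-positive differentiation at or above the plate's own cutoff, the solvent-only control mean plus 3 SD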;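 further: cells exposed to compound for four days before flow analysis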
# CRFR2-BP ag: agonists of CRF-BP/CRF-R2 complex, primary screen, cell-based, HEK293, calcium dye fluorescence, uHTS; calcium dye fluorescence (FLIPR); percent of saturating CRF peptide response; 0.46% of 350,000 active; activation, % at 13.2 µM; AID 588473, 2011; CRF-binding protein / CRF receptor 2 complex (human);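 active means activation of at least 50%, plus an integration ratio under a set limit after plate pattern correction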;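 further: plate controls were neutral control wells without compound for no effect and CRF at EC100 for full effect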
# An asterisk follows results filed as active; i = inactive; ? = inconclusive; nt = no result shown; + = active, no number. Sampled rows, rich in hits. Any-hit rate of the full collection: about 2.6%.
SMILES,IDE cell activ,TPT1 inhibitor,IDE cell inh,CRFR2-BP antag,Myeloid diff MLP,CRFR2-BP ag
COCc1cc(=O)n2[nH]c(-c3ccccc3)cc2n1,2,0,2,79*,i,-4
COc1ccc(C2C(C(=O)c3ccco3)=C(O)C(=O)N2CCOCCO)cc1OC (centres undefined),13,0,4,1,i,0
CCN1/C(=C/C=C/c2oc3ccc(-c4ccccc4)cc3[n+]2CC)Oc2ccc(-c3ccccc3)cc21,2,-11,-9,-171,?,227*
O=[N+]([O-])c1cc(-c2ccccc2)cc([N+](=O)[O-])c1O,6,nt,nt,65*,i,1
Cc1ccc(S(=O)(=O)Nc2ccc3cc([N+](=O)[O-])ccc3c2[N+](=O)[O-])cc1,0,nt,nt,81*,i,6
CCc1noc(C)c1C(=O)N1CCSC1=Nc1cccc(Cl)c1C,6,0,0,71*,i,-3
Cc1ccc(N2C3=C(C(=O)CC(C)(C)C3)C(c3cn(C)nc3C)C3=C2CC(C)(C)CC3=O)cc1,-4,-81,-4,-4,+,3
Cc1cc(O)c(C2=Nc3ccccc3SC(c3ccc(Cl)cc3)C2)c(=O)o1 (centres undefined),-7,6,4,84*,i,0
O=Cc1cc(Br)c(OC(=O)N2CCOCC2)c(Br)c1,-1,1,-3,-10,i,5
Cn1c(=O)oc2cc(S(=O)(=O)N3CCN(c4ccc(F)cc4)CC3)ccc21,-3,16,0,-3,i,5
CCCOc1ccc(/C=C2/C(=O)ON=C2C)cc1OCC,4,-2,-3,-2,i,3
O=C(c1ccco1)N1CCN(c2ncnc3c2[nH]c2ccc(Cl)cc23)CC1,nt,1,67*,nt,nt,nt
CN(C)S(=O)(=O)c1ccc(N2C(=O)CC2(/C=C/c2ccccc2)C(=O)NC2CCCC2)cc1 (centres undefined),0,-3,-2,-1,i,5
Oc1ccc2c(ccc3[nH]cnc32)c1,3,-3,3,22,i,-2
CCCc1nc(SCC(=O)Nc2cc(C)on2)c2ccccc2n1,0,-4,12,5,i,0
COc1ccc(CCNC(=O)N2c3ccccc3Sc3ccccc32)cc1,6,-1,2,21,i,0
CCOc1ccc2ccccc2c1C(=O)N1CCN(c2ccccc2)CC1,0,-3,-2,-24,+,-1
O=C(CSc1ncc(-c2ccccc2)n1C1CCCC1)N1CCc2ccccc21,-1,2,2,-124,i,102*
CCCCON1C(=O)c2cccc3cccc(c23)C1=O,5,-2,-3,99*,i,0
c1ccc2c(CN3CCOCC3)c3ccccc3c(CN3CCOCC3)c2c1,0,-7,3,-15,i,0
CC(=O)C1=CCC(c2ccccc2)N(Cc2ccccc2)C1 (centres undefined),nt,nt,nt,nt,i,nt
COc1cc(/C=C2\SC(=S)N(N3CCOCC3)C2=O)ccc1O,-30,15,19*,-12,i,7
O=[N+]([O-])c1cccc(-c2nc(-c3cccs3)c(-c3cccs3)[nH]2)c1,7,-1,8,-4,i,-1
O=C(NCC1CCCO1)C1CC(=O)N(c2ccccc2)C1 (centres undefined),4,1,-8,1,i,0
O=C(OCC(=O)N1CCN(c2ccccc2)CC1)c1ccccn1,1,4,5,53*,i,1
SMILES,IDE cell activ,TPT1 inhibitor,IDE cell inh,CRFR2-BP antag,Myeloid diff MLP,CRFR2-BP ag
COC(=O)c1c(NC(=O)Cc2cccs2)sc2c1CCCC2,1,2,8,23,i,-4
CN(C)S(=O)(=O)c1ccc(N=Cc2c(C(F)(F)F)[nH]n(C)c2=O)cc1,2,-2,-2,11,+,0
Cc1ccc(-n2c(SCC(=O)O)nc3sc4c(c3c2=O)CCCC4)cc1,2,0,0,-12,i,-2
COc1cccc(NC(=O)CCNC(=O)N2CC(=O)Nc3ccccc32)c1,5,3,2,5,i,4
CCOC(=O)c1ccc(S(=O)(=O)N2CCC(C(=O)O)CC2)cc1,1,-2,-5,-10,+,-2
CCC1NC(=O)c2cccnc2-n2c1nc1ccc(OC)cc1c2=O (centres undefined),nt,nt,nt,-31,i,1
COc1ccccc1C(=O)NCCC(=O)Nc1ccc(S(=O)(=O)N2CCC(C)CC2)cc1,-1,nt,-1,-14,i,0
COc1ccc(C(=O)NNC(=O)c2ccc(S(=O)(=O)N3CCCCC3)cc2)cc1,0,1,2,-1,i,-2
COc1cccc(OC)c1C(=O)Nc1sc2c(c1C(N)=O)CCN(Cc1ccccc1)C2,2,23,3,-48,i,37
O=C(O)C1CC(=O)N(c2ccc(OCc3ccccc3)cc2)C1 (centres undefined),-10,0,5,6,i,-4
O=C1C=C(c2ccc(CO)cc2)C[C@@H](c2ccc3c(c2)OCO3)C1,0,nt,4,0,i,1
CN1/C(=C/c2cccc[n+]2CCO)Sc2ccccc21,-5,2,12,-1,i,6
O=C1CC(c2ccc(Cl)cc2)SC(N(c2ccccc2)c2ccccc2)=N1 (centres undefined),3,-2,-1,114*,i,0
CCCCOc1ccccc1C1NC(=O)CCC1[N+](=O)[O-] (centres undefined),3,-3,6,8,i,0
O=C(NCC(=O)N(c1cccnc1)C(C(=O)NC1CCCC1)c1ccc(F)cc1)c1ccco1 (centres undefined),nt,1,2,nt,nt,nt
COc1ccc(CC(=O)Nc2ccc(-c3nc4cc(C)ccc4o3)c(O)c2)cc1OC,-2,1,3,-5,i,-1
COc1ccc(-c2csc(NC(=O)CSc3nc(SC)ns3)n2)cc1,-3,0,-1,85*,i,1
COc1ccc(C(=O)Nc2cc(-c3ccccc3)nn2-c2ccccc2F)cc1,4,-2,-3,10,+,-1
COCCOC(=O)c1cc(C(=O)c2cc(F)ccc2O)coc1=N,0,10,0,2,+,1
CC/C(=N\OC(=O)c1ccc(OC(C)C)cc1)c1ccc(C)cc1,1,-3,5,7,i,4
